Compound activity as filed in PubChem BioAssay.
HTT cytoprotect: qHTS Multiplex Assay to Identify Dual Action Probes in a Cell Model of Huntington: Cytoprotection (ATP). PC12 HTT-Q103 induced, cytoprotection, ATP luminescence, 40 h. Potency, µM (highest dose often 56.4 µM), most hits filed as activators. actives 0.14% (n = 230,000). AID 1471, 2008; further: nearly all actives have a fitted effect of over 45% in size
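Rat PC12, Q103 Htt exon1-GFP fusion, ecdysone promoter; tebufenozide inducer 100 nM final; compound titration; qHTS, 1500 cells/well; ATPlite luminescent read.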
KDM4E inh: qHTS Assay for Inhibitors of Human Jumonji Domain Containing 2E (JMJD2E); JMJD2E catalytic domain, FDH-coupled NADH fluorescence (FDH is formaldehyde dehydrogenase); Potency, µM (top dose mostly 57.1 µM), most hits filed as inhibitors; actives 1.6% (n = 230,000); AID 2147, 2009; active means well fitted inhibition curve with a large enough effect, not every such curve was filed as active; inconclusive means small, poorly fitted or top-dose-only effect, or another doubt; inactive means no such curve, though single readings can be large or run the other way; further: nearly all actives have a fitted effect of over 50% in size
Target sequence (B2RXH2 1-337 limits assumed): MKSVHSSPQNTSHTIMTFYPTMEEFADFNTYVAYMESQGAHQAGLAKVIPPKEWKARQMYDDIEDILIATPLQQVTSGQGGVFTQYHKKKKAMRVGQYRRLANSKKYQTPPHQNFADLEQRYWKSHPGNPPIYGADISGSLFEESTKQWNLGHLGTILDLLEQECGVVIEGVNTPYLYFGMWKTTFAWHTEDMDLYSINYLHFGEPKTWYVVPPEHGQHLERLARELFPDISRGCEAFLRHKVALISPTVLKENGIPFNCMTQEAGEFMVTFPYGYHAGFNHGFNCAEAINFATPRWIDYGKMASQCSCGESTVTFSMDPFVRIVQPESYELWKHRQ
L3MBTL1 block: qHTS Assay for the Inhibitors of L3MBTL1 | Lethal(3)malignant brain tumor-like protein 1 (Homo sapiens), Q9Y468 | AlphaScreen L3MBTL1–H3K9me1 peptide binding | Potency, µM (series often up to 57.1 µM), hits mostly inhibitors | actives 0.66% (n = 230,000) | AID 485360, 2010; further: nearly all actives have a fitted effect of over 60% in size
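AlphaScreen proximity signal between nickel-chelate acceptor and streptavidin donor beads (final 10 ug/mL) reports binding of 50 nM L3MBTL1 to 75 nM biotin-H3 K9me1 peptide; complex incubated with compounds 30 min at room temperature; cefsulodin titration as control.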
HTT aggregate: qHTS Multiplex Assay to Identify Dual Action Probes in a Cell Model of Huntington: Aggregate Formation (GFP). Potency, µM (highest dose often 46.1 µM), hits mostly inhibitors. PC12 HttQ103-GFP aggregates, Acumen cytometry, 40 h. actives 1.1% (n = 220,000). AID 1688, 2009; further: nearly all actives have a fitted effect of over 60% in size
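Aggregates are detected as GFP objects 1–25 µm with signal 6 STDEV over background in lysates of induced PC12 cells. These carry Huntingtin exon 1 with 103 glutamines fused to GFP under an ecdysone promoter; compounds titrated.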
Each line names hits and unclear results; the compound was inactive in the other large screens; ! = not active in a repeat. Rows were chosen to be rich in hits. Some 1.8% of all compounds tested hit in one or more screens of this group. Unless noted, the call rests on the fitted dose curve; in most records, active means well fitted curve in the direction sought with a large enough effect; inconclusive means small, poorly fitted or top-dose-only effect, or another doubt; inactive means no such curve, though single readings can be large; an effect the other way counts as inactive or inconclusive.

CCN(CC)c1ccc(C=Nc2ccc(C)cc2C)c(O)c1	none
COC(=O)CCCC1=CC2=C(c3ccccc3)C(=O)C(C)(OC(=O)C3CCCC3)C(=O)C2=CN1CCN1CCOCC1 (stereo not drawn)	KDM4E inh 3.2µM! (no result: L3MBTL1 block)
COc1ccc(-n2c(-c3ccccc3)cc3c2CCCC3=O)cc1	L3MBTL1 block 32µM, HTT aggregate inconclusive
N#Cc1c(N)sc2c1CCCCCC2	none
C=CCN1C(=O)/C(=C2/C(=O)N(CC(=O)O)c3ccccc32)S/C1=N/c1nccs1	L3MBTL1 block 7.9µM, HTT aggregate inconclusive
O=C(CN1C(=O)C2CCCN2c2ncc(Cl)cc21)NCc1ccc2c(c1)OCO2 (stereo not drawn)	KDM4E inh 14µM
CCOC(=O)C1CCCN(C(=O)C2CCN(C(=O)Nc3ccccc3)CC2)C1 (stereo not drawn)	none (no result: HTT cytoprotect, KDM4E inh, HTT aggregate)
CN(C)c1ncc2nc(-c3cccs3)c(=O)n(CCC#N)c2n1	none (no result: KDM4E inh, L3MBTL1 block, HTT aggregate)
CCOC(=O)N1CCC(NC(=O)C2CCCN(Cc3nc(-c4cccc(Cl)c4)oc3C)C2)CC1 (stereo not drawn)	HTT aggregate 7.94µM (no result: L3MBTL1 block)
COC/C=C/C1=CC2=CC(=O)C(C)(OC(=O)c3cnc4ccccc4n3)C(=O)C2=CN1CCOC (stereo not drawn)	none (no result: L3MBTL1 block, HTT aggregate)
O=C(O)/C=C/C(O)c1ccc(Cl)cc1 (stereo not drawn)	HTT cytoprotect 3.2µM (no result: HTT aggregate)
Cc1ccc(C2=CC(c3ccc(N(C)C)cc3)n3nnnc3N2)cc1 (stereo not drawn)	KDM4E inh inconclusive, HTT aggregate 10µM
CCOC(=O)N1CCN(C(=O)CSCC(=O)Nc2nc(-c3ccc(-c4ccccc4)cc3)cs2)CC1	KDM4E inh 35µM (no result: HTT aggregate)
Oc1ccc(/C=N/N2CCN(C3c4ccccc4-c4ccccc43)CC2)cc1O	KDM4E inh 16µM
Cc1ccc2[nH]c3c(N4CCN(Cc5ccc6c(c5)OCO6)CC4)ncnc3c2c1	none
Cc1nn(-c2ccccc2)c2c1C(c1ccccc1)C(C#N)=C(N)O2 (stereo not drawn)	none
O=c1c(-c2ccc(Cl)cc2)[n+]([O-])c2ccccc2n1O	none
C[C@@H]1CN2[C@H](c3ccc(Br)cc3)[C@H](C)CC[C@H]2C(=O)O1	none (no result: KDM4E inh, L3MBTL1 block, HTT aggregate)
Cc1cccc(NC(=O)CSc2nnc(-c3ccccc3C)o2)c1	HTT aggregate 0.0028µM (no result: HTT cytoprotect)
O=C1c2cc(Br)ccc2O[C@@H](c2ccc3c(c2)OCO3)[C@@H]1O	none (no result: L3MBTL1 block, HTT aggregate)
COc1ccc(C(=O)O)nc1C	KDM4E inh 14µM
CC(=O)N[C@@H](CS)C(=O)O	HTT cytoprotect inconclusive, KDM4E inh 25.1µM!
Nc1c[n+](N2CCOCC2)no1	none (no result: L3MBTL1 block, HTT aggregate)
CN(C)S(=O)(=O)c1ccc(NC(=O)C2CC(=O)N(Cc3ccccc3)C2)cc1 (stereo not drawn)	none (no result: L3MBTL1 block)
O=S(=O)(NC1CC1)c1ccc(S(=O)(=O)N2CCCC(c3nc(-c4cccnc4)no3)C2)cc1 (stereo not drawn)	HTT aggregate 11µM (no result: L3MBTL1 block)
Cn1c2c(c(=O)c3ccccc31)C[C@@H](O)C(C)(C)O2	none (no result: L3MBTL1 block, HTT aggregate)
CO[C@@H]1COC(=O)[C@@H](CCSC)NC(=O)C/C=C\[C@@H](C)COC(=O)CCC[C@H]1C	none (no result: KDM4E inh, L3MBTL1 block, HTT aggregate)
Clc1nc(NCCc2ccccc2)c2ncn(-c3ccccc3)c2n1	none (no result: KDM4E inh, L3MBTL1 block, HTT aggregate)
Cn1c(SCCC#N)nnc1-c1ccc(F)cc1	none
Cc1ccc(S(=O)(=O)N[C@H]2COC(=O)[C@H](C)COC(=O)C/C=C\[C@H]2C)cc1	none (no result: KDM4E inh, L3MBTL1 block, HTT aggregate)
CC1CCC2C(=O)N3C(CCC(C)[C@@H]3c3cccc(N4CCOCC4)c3)C(=O)N2C1c1cccc(N2CCOCC2)c1 (stereo partly drawn)	none (no result: KDM4E inh, L3MBTL1 block, HTT aggregate)
c1ccc2c(Nc3nc4c(s3)CCCC4)cccc2c1	KDM4E inh inconclusive
Nc1nnc(CC(=O)N/N=C\c2cc([N+](=O)[O-])ccc2O)s1	KDM4E inh 14µM, L3MBTL1 block inconclusive
COCCN1C=C2C(=O)C(C)(OC(=O)CCC(=O)OC)C(=O)C(Br)=C2C=C1c1ccc(OC)cc1 (stereo not drawn)	KDM4E inh inconclusive (no result: L3MBTL1 block, HTT aggregate)
Cc1ccc(N=Cc2cc3c(cc2O)OC(N)=C(C#N)C3c2ccccc2)cc1 (stereo not drawn)	KDM4E inh inconclusive, HTT aggregate 10µM
[N-]=[N+]=Nc1ccc(C(=O)CSC[C@@H](NC(=O)CC[C@@H](N)C(=O)O)C(=O)NCC(=O)O)cc1	none (no result: KDM4E inh, L3MBTL1 block, HTT aggregate)
COc1ccc(Br)cc1C(C[N+](=O)[O-])c1c(N)n(C)c(=O)n(C)c1=O (stereo not drawn)	HTT aggregate 3.98µM (no result: L3MBTL1 block)
CN(C)c1ccc(-n2cccc2/C=C/[N+](=O)[O-])cc1	HTT aggregate 25µM (no result: L3MBTL1 block)
Cc1ccc2nc(-c3ccc(NS(=O)(=O)c4ccc(F)c(F)c4)cc3)sc2c1	HTT aggregate 2.8µM
CCC(=O)O[C@@H](OP(=O)(CCCCc1ccccc1)CC(=O)N1C[C@H](C2CCCCC2)C[C@H]1C(=O)O)C(C)C (stereo partly drawn)	none (no result: KDM4E inh, L3MBTL1 block)
N#CC1=C(N)Oc2cc(O)c(C=Nc3ccccc3)cc2C1c1ccccc1 (stereo not drawn)	KDM4E inh inconclusive, HTT aggregate 1.6µM
CCCCCCOc1ccc(C(=N)N(CCCC)CCCC)c2ccccc12	HTT aggregate inconclusive (no result: KDM4E inh, L3MBTL1 block)
Cc1cc([N+](=O)[O-])nn1CC(=O)N/N=C/c1ccccc1O	KDM4E inh 7.9µM, L3MBTL1 block inconclusive
Oc1cc(O)c2c(c1)O[C@H](c1ccc(O)c(O)c1)[C@@H](O)C2	HTT cytoprotect inconclusive, KDM4E inh 25µM (no result: L3MBTL1 block)
COc1ccc(C)cc1NC(=O)c1ccccc1NS(=O)(=O)c1ccc(Cl)s1	HTT aggregate 4.47µM
CCOC(=O)N1CCN(S(=O)(=O)c2ccc(C(=O)Nc3nnc(C)o3)cc2)CC1	HTT cytoprotect 3.5µM, KDM4E inh inconclusive, HTT aggregate inconclusive
CCOC(=O)N1CCN(C(=O)CSCC(=O)Nc2nc(-c3ccc(OC)cc3)cs2)CC1	none
Cc1cc(/C=N/Nc2nc(N3CCOCC3)nc(N3CCOCC3)n2)c(C)n1-c1ccccc1	KDM4E inh 35µM, HTT aggregate inconclusive (no result: L3MBTL1 block)
O=c1c(-c2cccc([N+](=O)[O-])c2)[n+]([O-])c2ccccc2n1O	KDM4E inh 22µM (no result: L3MBTL1 block)
CC1(OC(=O)c2cccs2)C(=O)C=C2C=C3CCCN3C=C2C1=O (stereo not drawn)	KDM4E inh 5.6µM (no result: L3MBTL1 block)
O=C(C[n+]1ccc(C(=O)N/N=C/c2ccc(OCc3ccccc3)cc2)cc1)c1ccccc1	KDM4E inh 28µM (no result: L3MBTL1 block)
O=C(O)/C=C/C(=O)NC1CCCCC1	HTT aggregate 3.5µM
O=c1cc(-c2cccc(O)c2)oc2c(O)c(O)ccc12	KDM4E inh 7.9µM (no result: L3MBTL1 block, HTT aggregate)
CC(=O)N[C@@H](CCC(=O)O)C(=O)O	HTT cytoprotect 2µM (no result: KDM4E inh, L3MBTL1 block)
O=C(O)c1cc2c(s1)-c1ccccc1OC2	KDM4E inh inconclusive
O=C(Cc1cc(=O)[nH][nH]1)N/N=C/c1cccc(Cl)c1Cl	KDM4E inh 3.98µM!
